Data from ChEMBL document CHEMBL1961873, “Compounds: GSK PKIS; Assays: Nanosyn kinase panel” (2012).

Columns and labels:
[1] = target: T1, Inhibitor of nuclear factor kappa-B kinase subunit epsilon (Homo sapiens) (UniProt Q14164); settings: at 1 µM;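 further: reported values are averaged percent inhibition figures against human IKKε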
T1 sequence (whole entry): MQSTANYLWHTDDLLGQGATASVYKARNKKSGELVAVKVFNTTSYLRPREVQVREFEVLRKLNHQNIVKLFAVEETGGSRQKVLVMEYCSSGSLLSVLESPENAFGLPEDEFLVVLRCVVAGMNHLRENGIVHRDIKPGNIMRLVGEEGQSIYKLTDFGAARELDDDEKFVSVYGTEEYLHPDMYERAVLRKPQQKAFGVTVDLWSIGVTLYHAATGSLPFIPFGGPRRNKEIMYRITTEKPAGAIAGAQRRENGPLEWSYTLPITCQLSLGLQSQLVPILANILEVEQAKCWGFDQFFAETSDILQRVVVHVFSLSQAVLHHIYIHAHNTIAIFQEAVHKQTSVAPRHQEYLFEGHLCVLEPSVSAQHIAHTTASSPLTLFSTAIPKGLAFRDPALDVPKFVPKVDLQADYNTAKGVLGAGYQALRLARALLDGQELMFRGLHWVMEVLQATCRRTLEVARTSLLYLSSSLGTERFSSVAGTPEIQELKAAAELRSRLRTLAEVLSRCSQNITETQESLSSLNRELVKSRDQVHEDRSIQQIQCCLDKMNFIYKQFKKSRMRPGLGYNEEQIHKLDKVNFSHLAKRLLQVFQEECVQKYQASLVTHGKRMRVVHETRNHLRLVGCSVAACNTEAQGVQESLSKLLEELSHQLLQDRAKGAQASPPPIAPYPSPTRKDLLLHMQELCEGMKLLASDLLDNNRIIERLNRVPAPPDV

[2] = target: T2, Serine/threonine-protein kinase Nek1 (Homo sapiens) (UniProt Q96PY6); settings: at 0.1 µM
T2 sequence (whole entry): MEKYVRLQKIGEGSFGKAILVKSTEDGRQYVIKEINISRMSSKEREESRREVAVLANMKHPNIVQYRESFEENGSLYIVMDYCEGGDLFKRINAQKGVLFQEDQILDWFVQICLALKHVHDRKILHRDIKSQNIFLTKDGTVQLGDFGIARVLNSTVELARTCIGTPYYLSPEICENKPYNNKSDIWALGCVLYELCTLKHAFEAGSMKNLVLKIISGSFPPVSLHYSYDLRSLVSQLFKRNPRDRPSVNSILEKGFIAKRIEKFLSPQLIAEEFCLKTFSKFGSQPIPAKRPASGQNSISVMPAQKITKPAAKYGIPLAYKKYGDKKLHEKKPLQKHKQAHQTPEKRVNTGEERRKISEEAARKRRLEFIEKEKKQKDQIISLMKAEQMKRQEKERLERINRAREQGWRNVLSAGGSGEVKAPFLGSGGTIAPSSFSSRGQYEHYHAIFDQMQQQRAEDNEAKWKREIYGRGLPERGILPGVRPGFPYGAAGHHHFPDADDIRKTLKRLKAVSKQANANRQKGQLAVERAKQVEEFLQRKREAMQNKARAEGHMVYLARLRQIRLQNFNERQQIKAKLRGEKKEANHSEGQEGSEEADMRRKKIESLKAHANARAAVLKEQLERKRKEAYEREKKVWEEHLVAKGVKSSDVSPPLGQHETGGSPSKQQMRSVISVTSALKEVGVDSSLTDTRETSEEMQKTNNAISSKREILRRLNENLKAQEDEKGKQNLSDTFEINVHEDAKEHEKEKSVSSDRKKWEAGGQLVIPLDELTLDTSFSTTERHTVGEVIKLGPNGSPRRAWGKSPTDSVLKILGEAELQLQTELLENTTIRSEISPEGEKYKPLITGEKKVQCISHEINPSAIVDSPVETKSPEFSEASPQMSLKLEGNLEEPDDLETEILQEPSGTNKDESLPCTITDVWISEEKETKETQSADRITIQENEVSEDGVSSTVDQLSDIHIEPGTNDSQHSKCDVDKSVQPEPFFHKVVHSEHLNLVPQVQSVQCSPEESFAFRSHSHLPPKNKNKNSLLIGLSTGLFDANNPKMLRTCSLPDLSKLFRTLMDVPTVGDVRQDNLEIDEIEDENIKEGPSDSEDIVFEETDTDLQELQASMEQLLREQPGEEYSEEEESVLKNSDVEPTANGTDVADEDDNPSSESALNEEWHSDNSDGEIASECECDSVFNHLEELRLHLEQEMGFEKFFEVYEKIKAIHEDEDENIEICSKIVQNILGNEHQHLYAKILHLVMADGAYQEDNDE

[3] = target: T2, Serine/threonine-protein kinase Nek1 (Homo sapiens); settings: at 1 µM
[4] = target: T3, Serine/threonine-protein kinase Nek2 (Homo sapiens) (UniProt P51955); settings: at 0.1 µM
T3 sequence (whole entry): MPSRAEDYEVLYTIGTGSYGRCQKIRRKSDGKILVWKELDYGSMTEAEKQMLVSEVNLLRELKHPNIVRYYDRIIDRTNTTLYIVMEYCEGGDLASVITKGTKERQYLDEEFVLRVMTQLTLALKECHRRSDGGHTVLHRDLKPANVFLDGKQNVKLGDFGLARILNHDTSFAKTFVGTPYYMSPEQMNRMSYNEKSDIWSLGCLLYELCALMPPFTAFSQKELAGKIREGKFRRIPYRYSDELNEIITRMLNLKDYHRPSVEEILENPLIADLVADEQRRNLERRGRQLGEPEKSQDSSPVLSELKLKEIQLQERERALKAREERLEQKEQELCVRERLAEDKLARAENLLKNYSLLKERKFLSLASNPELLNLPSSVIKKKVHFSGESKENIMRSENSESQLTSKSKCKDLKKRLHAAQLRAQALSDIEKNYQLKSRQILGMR

[5] = target: T3, Serine/threonine-protein kinase Nek2 (Homo sapiens); settings: at 1 µM
[6] = target: Serine/threonine-protein kinase Nek6 (Homo sapiens) (UniProt Q9HC98); settings: at 0.1 µM
[7] = target: Serine/threonine-protein kinase Nek6 (Homo sapiens) (UniProt Q9HC98); settings: at 1 µM
[8] = target: Serine/threonine-protein kinase Nek7 (Homo sapiens) (UniProt Q8TDX7); settings: at 0.1 µM
[9] = target: Serine/threonine-protein kinase Nek7 (Homo sapiens) (UniProt Q8TDX7); settings: at 1 µM
[10] = target: T4, Serine/threonine-protein kinase Nek9 (Homo sapiens) (UniProt Q8TD19); settings: at 0.1 µM
T4 sequence (whole entry): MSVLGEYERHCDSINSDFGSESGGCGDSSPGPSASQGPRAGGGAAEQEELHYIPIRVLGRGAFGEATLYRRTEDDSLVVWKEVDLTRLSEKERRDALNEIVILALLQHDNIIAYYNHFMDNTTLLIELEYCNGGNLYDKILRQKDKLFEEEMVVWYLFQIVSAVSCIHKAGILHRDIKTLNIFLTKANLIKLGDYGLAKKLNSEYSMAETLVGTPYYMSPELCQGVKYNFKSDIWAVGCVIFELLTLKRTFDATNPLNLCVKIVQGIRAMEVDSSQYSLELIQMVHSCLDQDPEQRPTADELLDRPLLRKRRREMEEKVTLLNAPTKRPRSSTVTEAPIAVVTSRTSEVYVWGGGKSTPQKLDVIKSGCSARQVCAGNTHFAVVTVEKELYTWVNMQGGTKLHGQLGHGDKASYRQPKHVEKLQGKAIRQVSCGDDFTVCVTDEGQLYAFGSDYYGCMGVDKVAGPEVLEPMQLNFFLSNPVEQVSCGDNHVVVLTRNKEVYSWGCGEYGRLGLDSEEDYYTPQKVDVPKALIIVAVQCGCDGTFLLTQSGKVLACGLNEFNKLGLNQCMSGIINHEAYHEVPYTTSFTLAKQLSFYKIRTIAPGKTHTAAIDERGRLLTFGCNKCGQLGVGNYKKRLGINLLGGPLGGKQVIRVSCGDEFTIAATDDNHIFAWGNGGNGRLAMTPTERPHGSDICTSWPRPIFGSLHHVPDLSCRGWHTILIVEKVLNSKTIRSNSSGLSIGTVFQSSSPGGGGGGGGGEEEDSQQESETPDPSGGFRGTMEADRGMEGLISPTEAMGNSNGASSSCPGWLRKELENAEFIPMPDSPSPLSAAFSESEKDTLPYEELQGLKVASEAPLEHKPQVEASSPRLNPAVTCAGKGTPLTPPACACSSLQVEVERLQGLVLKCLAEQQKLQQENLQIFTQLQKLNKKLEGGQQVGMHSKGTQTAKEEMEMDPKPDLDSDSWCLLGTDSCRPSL

[11] = target: T4, Serine/threonine-protein kinase Nek9 (Homo sapiens); settings: at 1 µM
[12] = target: Serine/threonine-protein kinase PLK1 (Homo sapiens) (UniProt P53350); settings: at 0.1 µM
[13] = target: Serine/threonine-protein kinase PLK1 (Homo sapiens) (UniProt P53350); settings: at 1 µM
[14] = target: T5, Dual specificity protein kinase TTK (Homo sapiens) (UniProt P33981); settings: at 0.1 µM
T5 sequence (whole entry): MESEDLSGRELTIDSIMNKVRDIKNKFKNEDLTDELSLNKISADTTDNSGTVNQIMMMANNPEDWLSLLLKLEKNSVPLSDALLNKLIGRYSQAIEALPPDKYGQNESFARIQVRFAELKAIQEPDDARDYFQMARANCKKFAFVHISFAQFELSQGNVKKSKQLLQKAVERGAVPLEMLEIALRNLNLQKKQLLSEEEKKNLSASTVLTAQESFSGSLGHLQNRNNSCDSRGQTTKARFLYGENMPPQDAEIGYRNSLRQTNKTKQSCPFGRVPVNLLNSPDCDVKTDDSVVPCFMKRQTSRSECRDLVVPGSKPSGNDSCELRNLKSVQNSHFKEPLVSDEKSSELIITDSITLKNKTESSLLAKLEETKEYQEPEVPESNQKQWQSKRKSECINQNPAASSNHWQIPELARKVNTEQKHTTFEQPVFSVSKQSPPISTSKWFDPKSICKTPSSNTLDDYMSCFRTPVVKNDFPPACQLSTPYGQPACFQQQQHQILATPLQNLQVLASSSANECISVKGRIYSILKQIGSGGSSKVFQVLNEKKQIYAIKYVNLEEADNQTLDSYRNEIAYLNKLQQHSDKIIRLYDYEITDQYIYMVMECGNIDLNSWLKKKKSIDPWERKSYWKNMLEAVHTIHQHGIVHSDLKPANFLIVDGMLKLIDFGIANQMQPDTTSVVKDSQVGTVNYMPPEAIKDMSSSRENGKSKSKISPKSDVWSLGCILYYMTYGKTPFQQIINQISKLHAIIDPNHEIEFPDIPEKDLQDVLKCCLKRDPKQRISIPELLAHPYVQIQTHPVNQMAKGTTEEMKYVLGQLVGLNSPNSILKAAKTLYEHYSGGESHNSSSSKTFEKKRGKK

[15] = tested on: T6, Receptor-type tyrosine-protein kinase FLT3 (Homo sapiens), P36888 [D835Y]; settings: at 1 µM
T6 sequence (whole entry): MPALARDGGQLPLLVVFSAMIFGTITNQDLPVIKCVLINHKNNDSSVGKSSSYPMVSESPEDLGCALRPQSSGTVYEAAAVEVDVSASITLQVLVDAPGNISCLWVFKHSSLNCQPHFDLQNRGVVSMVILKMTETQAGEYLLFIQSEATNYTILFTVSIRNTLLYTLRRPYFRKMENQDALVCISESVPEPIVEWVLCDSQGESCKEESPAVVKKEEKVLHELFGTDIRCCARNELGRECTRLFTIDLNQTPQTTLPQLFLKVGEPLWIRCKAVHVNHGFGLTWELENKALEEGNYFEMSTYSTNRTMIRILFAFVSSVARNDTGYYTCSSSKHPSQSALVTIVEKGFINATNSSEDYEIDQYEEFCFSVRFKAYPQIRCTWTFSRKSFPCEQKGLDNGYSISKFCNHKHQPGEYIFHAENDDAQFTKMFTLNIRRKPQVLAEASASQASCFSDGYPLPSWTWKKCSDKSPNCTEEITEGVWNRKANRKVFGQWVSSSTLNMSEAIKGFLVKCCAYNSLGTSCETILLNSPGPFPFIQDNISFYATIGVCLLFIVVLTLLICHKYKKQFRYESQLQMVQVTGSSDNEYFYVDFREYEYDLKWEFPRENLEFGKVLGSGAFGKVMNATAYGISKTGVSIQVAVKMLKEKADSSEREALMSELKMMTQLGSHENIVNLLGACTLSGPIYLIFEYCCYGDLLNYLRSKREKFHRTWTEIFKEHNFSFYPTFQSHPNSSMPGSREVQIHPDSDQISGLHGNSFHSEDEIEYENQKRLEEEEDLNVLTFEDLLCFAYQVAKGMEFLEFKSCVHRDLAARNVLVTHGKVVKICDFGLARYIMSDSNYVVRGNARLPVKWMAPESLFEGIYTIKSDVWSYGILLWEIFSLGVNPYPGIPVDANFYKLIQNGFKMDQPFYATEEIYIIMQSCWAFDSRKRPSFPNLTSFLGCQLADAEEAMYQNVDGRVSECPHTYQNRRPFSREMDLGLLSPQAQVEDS

[16] = target: Vascular endothelial growth factor receptor 3 (Homo sapiens) (UniProt P35916); settings: at 0.1 µM
[17] = target: Vascular endothelial growth factor receptor 3 (Homo sapiens) (UniProt P35916); settings: at 1 µM
[18] = target: Macrophage colony-stimulating factor 1 receptor (Homo sapiens) (UniProt P07333); settings: at 0.1 µM
[19] = target: Macrophage colony-stimulating factor 1 receptor (Homo sapiens) (UniProt P07333); settings: at 1 µM
[20] = target: Tyrosine-protein kinase Fyn (Homo sapiens) (UniProt P06241); settings: at 0.1 µM
Sequence of Tyrosine-protein kinase Fyn (Homo sapiens) (P06241 2-537 limits assumed): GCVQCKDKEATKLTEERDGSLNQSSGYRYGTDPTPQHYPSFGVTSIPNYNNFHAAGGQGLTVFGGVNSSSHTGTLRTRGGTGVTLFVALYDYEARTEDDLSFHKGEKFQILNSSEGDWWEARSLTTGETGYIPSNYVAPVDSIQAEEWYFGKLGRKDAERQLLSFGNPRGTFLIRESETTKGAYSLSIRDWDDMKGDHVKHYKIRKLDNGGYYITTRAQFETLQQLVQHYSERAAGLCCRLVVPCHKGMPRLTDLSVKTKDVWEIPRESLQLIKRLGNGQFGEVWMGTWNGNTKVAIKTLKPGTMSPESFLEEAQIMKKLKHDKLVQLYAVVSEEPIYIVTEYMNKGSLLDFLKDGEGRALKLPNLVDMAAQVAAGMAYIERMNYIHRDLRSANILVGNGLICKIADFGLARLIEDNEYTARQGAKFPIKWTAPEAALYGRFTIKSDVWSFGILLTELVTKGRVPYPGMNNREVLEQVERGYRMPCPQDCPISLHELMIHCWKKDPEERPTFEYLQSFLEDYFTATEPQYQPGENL

Sequence of Serine/threonine-protein kinase Nek7 (Homo sapiens) (Q8TDX7 whole entry, looked up): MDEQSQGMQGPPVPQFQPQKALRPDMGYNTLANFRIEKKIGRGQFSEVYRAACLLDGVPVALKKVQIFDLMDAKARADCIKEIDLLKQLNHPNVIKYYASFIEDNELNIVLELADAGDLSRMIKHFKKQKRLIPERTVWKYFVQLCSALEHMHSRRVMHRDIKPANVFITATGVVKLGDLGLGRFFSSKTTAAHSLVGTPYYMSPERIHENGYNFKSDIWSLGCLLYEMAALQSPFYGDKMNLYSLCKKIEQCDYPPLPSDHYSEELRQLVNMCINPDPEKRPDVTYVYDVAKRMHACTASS
Sequence of Vascular endothelial growth factor receptor 3 (Homo sapiens) (P35916 whole entry): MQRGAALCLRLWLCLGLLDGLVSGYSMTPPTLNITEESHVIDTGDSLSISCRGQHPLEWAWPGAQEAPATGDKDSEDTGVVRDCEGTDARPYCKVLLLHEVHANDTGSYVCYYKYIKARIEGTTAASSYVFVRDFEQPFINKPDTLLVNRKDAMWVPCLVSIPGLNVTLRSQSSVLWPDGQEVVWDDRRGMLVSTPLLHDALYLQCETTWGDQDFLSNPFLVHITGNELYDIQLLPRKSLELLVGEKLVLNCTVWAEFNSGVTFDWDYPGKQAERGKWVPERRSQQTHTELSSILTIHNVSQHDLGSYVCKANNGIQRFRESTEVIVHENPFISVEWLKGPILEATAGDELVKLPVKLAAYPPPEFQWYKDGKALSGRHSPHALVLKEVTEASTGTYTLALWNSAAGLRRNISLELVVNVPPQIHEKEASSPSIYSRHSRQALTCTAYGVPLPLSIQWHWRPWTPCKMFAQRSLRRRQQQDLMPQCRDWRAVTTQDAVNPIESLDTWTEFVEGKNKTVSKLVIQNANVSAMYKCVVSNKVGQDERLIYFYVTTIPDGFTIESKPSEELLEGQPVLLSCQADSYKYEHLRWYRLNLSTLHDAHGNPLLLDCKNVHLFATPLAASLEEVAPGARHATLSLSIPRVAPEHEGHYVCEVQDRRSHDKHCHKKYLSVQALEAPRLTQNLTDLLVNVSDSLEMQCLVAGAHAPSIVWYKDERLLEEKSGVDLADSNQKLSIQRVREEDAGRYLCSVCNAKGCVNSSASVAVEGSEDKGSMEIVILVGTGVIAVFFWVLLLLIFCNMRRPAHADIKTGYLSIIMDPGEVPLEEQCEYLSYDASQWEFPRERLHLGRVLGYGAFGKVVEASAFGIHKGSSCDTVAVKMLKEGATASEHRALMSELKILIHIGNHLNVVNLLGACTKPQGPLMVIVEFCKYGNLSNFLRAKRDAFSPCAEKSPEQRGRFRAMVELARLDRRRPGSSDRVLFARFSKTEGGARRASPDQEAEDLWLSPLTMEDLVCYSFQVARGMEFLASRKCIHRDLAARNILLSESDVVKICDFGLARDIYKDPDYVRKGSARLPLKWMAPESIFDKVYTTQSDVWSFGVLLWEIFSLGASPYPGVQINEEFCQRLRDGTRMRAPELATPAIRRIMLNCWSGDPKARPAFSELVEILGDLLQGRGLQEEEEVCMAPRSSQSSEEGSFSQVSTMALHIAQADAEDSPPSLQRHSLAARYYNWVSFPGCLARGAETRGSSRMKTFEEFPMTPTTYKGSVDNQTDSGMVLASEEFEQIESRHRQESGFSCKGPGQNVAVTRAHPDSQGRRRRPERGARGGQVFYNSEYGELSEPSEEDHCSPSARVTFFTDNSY
Sequence of Serine/threonine-protein kinase Nek6 (Homo sapiens) (Q9HC98 whole entry): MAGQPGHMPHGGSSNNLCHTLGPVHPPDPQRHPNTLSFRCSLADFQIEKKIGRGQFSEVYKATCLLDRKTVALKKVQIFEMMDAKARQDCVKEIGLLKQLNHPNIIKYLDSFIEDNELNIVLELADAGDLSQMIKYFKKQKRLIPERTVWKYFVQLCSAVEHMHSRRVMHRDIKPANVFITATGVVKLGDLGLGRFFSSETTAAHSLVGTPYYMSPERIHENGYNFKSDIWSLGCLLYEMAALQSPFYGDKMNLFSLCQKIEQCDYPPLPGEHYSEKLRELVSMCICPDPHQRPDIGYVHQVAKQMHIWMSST
Sequence of Serine/threonine-protein kinase PLK1 (Homo sapiens) (P53350 whole entry): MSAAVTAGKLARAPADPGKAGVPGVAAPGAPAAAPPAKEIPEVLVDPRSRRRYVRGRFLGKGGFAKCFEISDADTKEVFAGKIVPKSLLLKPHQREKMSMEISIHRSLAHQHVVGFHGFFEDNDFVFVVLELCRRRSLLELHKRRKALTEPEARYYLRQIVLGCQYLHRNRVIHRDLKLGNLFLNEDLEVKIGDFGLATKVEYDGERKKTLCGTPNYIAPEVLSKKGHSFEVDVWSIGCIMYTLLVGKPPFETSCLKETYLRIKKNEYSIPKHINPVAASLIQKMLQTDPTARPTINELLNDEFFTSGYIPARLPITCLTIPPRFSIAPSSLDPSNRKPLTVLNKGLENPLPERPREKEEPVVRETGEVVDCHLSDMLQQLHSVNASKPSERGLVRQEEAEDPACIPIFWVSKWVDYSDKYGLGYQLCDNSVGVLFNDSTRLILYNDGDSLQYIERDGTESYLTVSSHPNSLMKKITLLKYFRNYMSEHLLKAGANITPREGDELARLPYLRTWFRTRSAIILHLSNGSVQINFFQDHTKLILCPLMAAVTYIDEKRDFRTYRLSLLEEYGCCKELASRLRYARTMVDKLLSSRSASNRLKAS
Sequence of Macrophage colony-stimulating factor 1 receptor (Homo sapiens) (P07333 whole entry): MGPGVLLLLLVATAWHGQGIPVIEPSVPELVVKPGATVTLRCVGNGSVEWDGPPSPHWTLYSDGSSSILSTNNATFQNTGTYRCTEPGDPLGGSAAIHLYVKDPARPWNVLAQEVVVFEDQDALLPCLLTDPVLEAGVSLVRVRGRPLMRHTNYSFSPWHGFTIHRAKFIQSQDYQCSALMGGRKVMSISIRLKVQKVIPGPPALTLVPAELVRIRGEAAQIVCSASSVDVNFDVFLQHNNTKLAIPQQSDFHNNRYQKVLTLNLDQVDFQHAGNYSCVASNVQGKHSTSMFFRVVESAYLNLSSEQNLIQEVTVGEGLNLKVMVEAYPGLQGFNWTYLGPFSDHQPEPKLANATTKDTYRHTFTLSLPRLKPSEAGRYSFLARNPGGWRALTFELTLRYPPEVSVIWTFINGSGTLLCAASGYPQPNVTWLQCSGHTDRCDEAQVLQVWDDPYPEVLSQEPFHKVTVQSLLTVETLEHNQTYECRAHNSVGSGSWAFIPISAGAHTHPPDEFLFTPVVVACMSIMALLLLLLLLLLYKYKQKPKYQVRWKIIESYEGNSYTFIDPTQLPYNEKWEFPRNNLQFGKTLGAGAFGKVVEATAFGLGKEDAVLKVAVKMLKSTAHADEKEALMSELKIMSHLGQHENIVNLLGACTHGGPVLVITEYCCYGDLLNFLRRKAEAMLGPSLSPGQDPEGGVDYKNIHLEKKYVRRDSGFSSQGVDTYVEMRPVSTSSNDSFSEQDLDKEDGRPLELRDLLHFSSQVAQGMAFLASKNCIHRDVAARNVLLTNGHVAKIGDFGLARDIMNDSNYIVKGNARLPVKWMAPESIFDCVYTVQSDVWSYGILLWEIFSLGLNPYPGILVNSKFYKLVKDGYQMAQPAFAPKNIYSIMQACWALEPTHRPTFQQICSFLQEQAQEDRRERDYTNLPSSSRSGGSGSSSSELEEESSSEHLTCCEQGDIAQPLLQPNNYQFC

Row | SMILES | inhibition [1] | inhibition [2] | inhibition [3] | inhibition [4] | inhibition [5] | inhibition [6] | inhibition [7] | inhibition [8] | inhibition [9] | inhibition [10] | inhibition [11] | inhibition [12] | inhibition [13] | inhibition [14] | inhibition [15] | inhibition [16] | inhibition [17] | inhibition [18] | inhibition [19] | inhibition [20]
1 | CCS(=O)(=O)c1ccc(OC)c(Nc2ncc(-c3cccc(C(C)=O)c3)o2)c1 | 5.1% | 1.59% | 4.9% | 3.34% | 2.2% | 3.06% | 3.18% | 2.79% | 3.24% | 5.45% | 3.45% | 2.42% | 2.98% | 5.81% | 87.2% | 10.7% | 47.3% | 10.2% | 34.7% | 26.4%
2 | CC1(C)CC(n2cnc(-c3ccc(F)cc3)c2-c2ccnc(N)n2)CC(C)(C)N1 | 0.72% | 0.9% | 0.83% | 1.02% | 2.07% | 1.95% | 0.37% | 3.74% | 1.39% | 5.35% | 2.47% | 2.09% | 0.76% | -0.55% | 0.24% | 3.06% | 2.77% | 1.31% | 0.54% | 1.49%
3 | COc1cccc(Nc2nccc(-c3cnn4ncccc34)n2)c1 | 18.1% | 3.3% | 18.3% | 4.5% | 5.64% | 3.79% | 1.04% | -0.48% | 4.19% | 10.7% | 26.1% | 3.48% | 21.3% | 4.85% | 52.3% | -0.16% | 30.2% | 50.4% | 90.9% | 1.46%
